Data: PubChem BioAssay (NCATS)
Unmarked numbers belong to inactive results. Inconclusive results are not listed. Calls of active or inactive are those of the source. Unless noted, calls come from the whole dose curve; as a rule, active = well fitted curve in the direction sought with a large enough effect; inconclusive = small, poorly fitted or top-dose-only effect, or another doubt; inactive = no such curve, though single readings can be large; an effect the other way counts as inactive or inconclusive.

Assays:
[1] = target: Lysosomal acid glucosylceramidase (Homo sapiens) (UniProt P04062); assay: Glucocerebrosidase-p2 (AID 348; in the data active = potency below about 10 µM; note: potency is the fitted concentration of half-maximal effect); conditions: purified GBA, blue fluorogenic substrate, 40 min
Outline: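 Compounds titrated from 0.6 nM upwards against 0.2 nM enzyme in pH 5.9 citric acid/KH2PO4, taurocholate, tween-20; blue fluorogenic substrate 80 uM, 40 min room temperature, stopped and read Ex 365/Em 440 for AC50.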

[2] = AP1 Signaling Pathway (AID 357; active = well fitted curve in either direction with a large enough effect, not every such curve was filed as active; note: % is set by controls: 0 for no effect and ±100 for the full control effect); conditions: ME-180 AP-1-bla reporter, EGF-induced, beta-lactamase ratio, 5 h; at 7.69 µM (top of the series) unless noted
Outline: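 ME-180 cells with beta-lactamase reporter under AP-1 response element, stimulated with EC50 EGF; compounds tested in titration series, 5 h at 37 °C. CCF4 substrate added 2.5 h at room temperature; 460/530 nm emission ratio gave %activity and AC50.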

[3] = target: Cytochrome P450 1A2 (Homo sapiens) (UniProt P05177); assay: p450-cyp1a2 (AID 410; calls by dose curve; note: potency is the fitted concentration of half-maximal effect); conditions: recombinant CYP1A2, luciferin-ME demethylation, luminescence; series mostly up to 57 µM
Outline: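 Luminescent readout of luciferin formed from Luciferin-ME by human CYP1A2; data normalized against complete inhibition by 57 uM furafylline. Enzyme 20nM, substrate 100uM at Km, 100mM KPO4 buffer, 60 min reaction at room temperature.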

[4] = NFAT Signaling Pathway (AID 444; active = well fitted curve in either direction with a large enough effect, not every such curve was filed as active;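 note: carbachol stimulus at about its EC50 of 1 µM final; % is set by controls: 0 for no effect and ±100 for the full control effect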); conditions: Jurkat NFAT-bla M1, carbachol, beta-lactamase ratio, 5 h; at 7.69 µM (top of the series) unless noted
Outline: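 Jurkat cells with NFAT-driven β-lactamase reporter and co-expressed M1 receptor, stimulated with carbachol (final 1 uM, ~EC50), compound titration, 5 h at 37 °C. CCF4 loaded 1 h at RT; 460/530 nm ratio gave %activity and AC50.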

[5] = Stat Signaling Pathway (AID 446; active = well fitted curve in either direction with a large enough effect, not every such curve was filed as active;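 note: ME-180 cervical cancer cells given 40 pM IL-6 alongside compound; SIE-controlled beta-lactamase reporter measured as 460/530 nm FRET emission ratio; % is set by controls: 0 for no effect and ±100 for the full control effect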); conditions: ME-180 SIE beta-lactamase reporter, IL-6 stimulated, 5 h; at 7.69 µM (top of the series) unless noted
Outline: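 Reporter line: ME-180 cervical carcinoma, SIE-beta-lactamase. Treatment: compound with 40 pM IL-6, 5 hrs, 37 C, in low-serum OPTI-MEM with 10 mM HEPES pH 7.3. Detection: 460/530 nm fluorescence.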

[6] = target: Glucocorticoid receptor (Homo sapiens) (UniProt P04150); assay: GR-GFP Redistribution (AID 450;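 active = compounds whose dose series gives a full or clear partial fitted curve of increased nuclear translocation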; note: potency is the fitted concentration of half-maximal effect); conditions: U2OS GR-GFP nuclear translocation, laser cytometry, 2 h
[7] = target: Glucocorticoid receptor (Homo sapiens) (UniProt P04150); assay: GR-EFC Redistribution (AID 451; calls by dose curve; note: potency is the fitted concentration of half-maximal effect); conditions: CHO-K1 GR-EFC translocation, beta-gal luminescence, 2 h
Outline: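 CHO-K1 cells expressing nuclear EA and GR-ED fragments of b-gal; compounds titrated up to 46 uM final, 2 h at 37 C. GR nuclear translocation read as complemented b-gal luminescence after 1 h RT detection.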

[8] = target: Cytochrome P450 3A4 (Homo sapiens) (UniProt P08684); assay: qHTS Assay for Activators of Cytochrome P450 3A4 (AID 885); conditions: recombinant CYP3A4, Luciferin-PPXE luminescence, 60 min; series mostly up to 57.1 µM; note: nearly all actives have a fitted effect of over 65% in size
Outline: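 Signal was normalized against complete inhibition by 57 uM ketoconazole. The reaction used 20nM CYP3A4 with 25uM Luciferin-PPXE, 10-min compound preincubation and a 60-min NADPH-supported step at RT.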

[9] = target: Dual specificity protein kinase CLK4 (Homo sapiens) (UniProt Q9HAZ1); assay: qHTS Assay for Inhibitors of CDC-like Kinase 4 (Kinase-Glo Assay) (AID 1770); conditions: recombinant Clk4, Kinase-Glo ATP depletion luminescence; series mostly up to 66.7 µM; note: % is set by controls: 0 for no effect and ±100 for the full control effect; nearly all actives have a fitted effect of over 65% in size
Outline: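 Recombinant human Clk4 (25 nM) phosphorylated RS repeat peptide (100 uM) with 1 uM ATP in Tris pH 7.5/MgCl2/EGTA/DTT/Triton buffer for 4.5 h at room temperature. Residual ATP was quantified by Kinase-Glo luciferase luminescence.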

[10] = target: Dual specificity protein kinase CLK4 (Homo sapiens) (UniProt Q9HAZ1); assay: qHTS Assay for Inhibitors of CDC-like Kinase 4 (ADP-FP Assay) (AID 1795); conditions: Transcreener ADP fluorescence polarization; series mostly up to 50 µM; note: % is set by controls: 0 for no effect and ±100 for the full control effect; nearly all actives have a fitted effect of over 60% in size
Outline: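 Recombinant human Clk4 (6.25 nM) phosphorylated RS repeat peptide (100 uM) with 1 uM ATP in Tris pH 7.5/MgCl2/EGTA/DTT/Triton buffer for one hour. ADP was quantified by Transcreener competitive fluorescence polarization against an ADP calibration curve.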

[11] = target: Ubiquitin carboxyl-terminal hydrolase 1 (Homo sapiens) (UniProt O94782); assay: Inhibitors of USP1/UAF1: Pilot qHTS (AID 504865); conditions: purified USP1/UAF1, Ub-rhodamine cleavage fluorescence; series mostly up to 54.9 µM; note: nearly all actives have a fitted effect of over 35% in size; note: potency is the fitted concentration of half-maximal effect
Outline: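 USP1/UAF1 complex (1nM) preincubated with compound 15 min at room temperature, then Ub-Rho substrate (150nM final) added. Fluorescence read kinetically at 480/540 nm, 6 reads every 60 seconds. Buffer: 50mM HEPES pH 7.8, 0.5mM EDTA, 0.1 mg/ml BSA, 1mM TCEP, 0.01% Tween-20.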

[12] = Primary qHTS for small molecule stabilizers of the endoplasmic reticulum resident proteome: Secreted ER Calcium Modulated Protein (SERCaMP) assay (AID 1508630); conditions: SH-SY5Y GLuc-SERCaMP (Gaussia luciferase released on ER calcium loss) secretion, thapsigargin, luminescence; series mostly up to 38.4 µM; note: % is set by controls: 0 for no effect and ±100 for the full control effect
Outline: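 GLuc-SERCaMP-expressing SH-SY5Y cells, pretreated 16 h with compound, are challenged with thapsigargin to empty ER calcium stores; after 4 h, coelenterazine is added directly to the medium and luminescence is imaged.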

[13] = target: 3',5'-cyclic-AMP phosphodiesterase 4B (Homo sapiens) (UniProt Q07343); assay: qHTS Assay for Inhibitors of PDE-IV (AID 607; active = well fitted activation curve with a large enough effect in the main read-out, with a control signal flat, not every such curve was filed as active; note: % of control where 0% means no effect); conditions: HEK293 ACTOne CNG channel cells, membrane potential fluorescence; series mostly up to 22.9 µM
Outline: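 Cell-based read-out of cAMP via a modified cyclic nucleotide-gated channel and membrane potential dye (535/590 nm) in HEK293 cells expressing PDE4 endogenously. Compounds tested up to 22.9 uM final; 100 uM RO 20-1724 reference.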

[14] = target: Mitogen-activated protein kinase 10 (Mus musculus) (UniProt Q61831); assay: JNK3 AlphaScreen Assay (AID 530; active = well fitted curve in either direction with a large enough effect, not every such curve was filed as active); conditions: JNK3 lysate, c-Jun phosphorylation; series mostly up to 57.1 µM
Outline: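 Pre-activated (IL-1β/TNFα) JNK3 in HepG2 lysates phosphorylates biotin-GST-cJun(1-79), 10 uM ATP; anti-phospho-cJun(Ser73) AlphaScreen read at room temperature, pH 7.6 Tris buffer. Compounds pre-incubated 15 min as titrations.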

[15] = target: Cytochrome P450 3A4 (Homo sapiens) (UniProt P08684); assay: qHTS Assay for Inhibitors and Substrates of Cytochrome P450 3A4 (AID 884); conditions: recombinant CYP3A4, Luciferin-PPXE luminescence; series mostly up to 57.1 µM; note: potency is the fitted concentration of half-maximal effect; nearly all actives have a fitted effect of over 50% in size
Outline: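 20 nM human CYP3A4 with 25 uM Luciferin-PPXE (at KM) in 200 mM KPO4, preincubated 10 min with compound; NADPH regeneration started a 60 min RT reaction. Luciferin detected by luminescence, normalized to 57 uM ketoconazole as full inhibition.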

[16] = target: Cytochrome P450 2C19 (Homo sapiens) (UniProt P33261); assay: qHTS Assay for Inhibitors and Substrates of Cytochrome P450 2C19 (AID 899); conditions: recombinant CYP2C19, luciferin-H EGE luminescence; series mostly up to 57.1 µM; note: potency is the fitted concentration of half-maximal effect; nearly all actives have a fitted effect of over 60% in size
Outline: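 Luminescent read-out of luciferin formed from Luciferin-H EGE (10uM, equal to KM). Enzyme 5nM in 50mM KPO4; compound added, 10 min at 37C, then NADPH regenerating system for 60 min at 37C. Full inhibition defined by 57uM ketoconazole.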

[17] = target: Dual specificity protein kinase CLK4 (Homo sapiens) (UniProt Q9HAZ1); assay: qHTS Assay for Inhibitors of CDC-like Kinase 4 (ADP-Glo Assay) (AID 1771); conditions: recombinant CLK4, ADP-Glo luminescence; series mostly up to 80 µM; note: potency is the fitted concentration of half-maximal effect; nearly all actives have a fitted effect of over 70% in size
Outline: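 Luminescence from ADP-Glo reports ADP produced by 25 nM Clk4 acting on 100 uM RS repeat peptide with 1 uM ATP over 1 hr at room temperature; residual ATP is depleted before ADP is converted to ATP for detection.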

[18] = qHTS Assay for Identification of Small Molecule Agonists for Hypoxia Response Element Signaling Pathway (AID 914; active = well fitted activation curve with a large enough effect in the signal ratio, with a control signal flat, not every such curve was filed as active; the % refers to the signal ratio; note: % of control where 0% means no effect); conditions: ME-180 (cervical carcinoma) HRE-bla reporter, beta-lactamase ratio, CoCl2, 17 h; activation: hits give high values
Outline: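 Compounds in a titration series were added to ME-180 reporter cells alongside an EC50 level of CoCl2. After 17 hours, beta-lactamase activity was read as the 460nm/530nm emission ratio of CCF4, giving AC50 values.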

Lysosomal acid glucosylceramidase (Homo sapiens), sequence (P04062 whole entry, looked up): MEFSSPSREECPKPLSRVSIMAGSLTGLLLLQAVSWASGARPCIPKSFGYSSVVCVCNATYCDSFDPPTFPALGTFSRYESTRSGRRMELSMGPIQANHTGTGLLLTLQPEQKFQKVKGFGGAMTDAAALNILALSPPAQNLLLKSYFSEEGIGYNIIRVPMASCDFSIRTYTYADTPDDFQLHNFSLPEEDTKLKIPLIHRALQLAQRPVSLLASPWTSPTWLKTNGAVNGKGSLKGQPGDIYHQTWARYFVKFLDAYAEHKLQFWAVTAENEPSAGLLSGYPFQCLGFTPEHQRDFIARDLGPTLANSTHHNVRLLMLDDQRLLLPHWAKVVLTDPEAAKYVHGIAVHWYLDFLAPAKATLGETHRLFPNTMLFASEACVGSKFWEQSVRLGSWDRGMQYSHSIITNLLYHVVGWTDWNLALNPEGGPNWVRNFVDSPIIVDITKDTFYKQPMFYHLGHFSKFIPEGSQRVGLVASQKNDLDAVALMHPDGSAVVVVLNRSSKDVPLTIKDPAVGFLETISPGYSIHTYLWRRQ
Glucocorticoid receptor (Homo sapiens), sequence (P04150 whole entry, looked up, the tested form may be a part): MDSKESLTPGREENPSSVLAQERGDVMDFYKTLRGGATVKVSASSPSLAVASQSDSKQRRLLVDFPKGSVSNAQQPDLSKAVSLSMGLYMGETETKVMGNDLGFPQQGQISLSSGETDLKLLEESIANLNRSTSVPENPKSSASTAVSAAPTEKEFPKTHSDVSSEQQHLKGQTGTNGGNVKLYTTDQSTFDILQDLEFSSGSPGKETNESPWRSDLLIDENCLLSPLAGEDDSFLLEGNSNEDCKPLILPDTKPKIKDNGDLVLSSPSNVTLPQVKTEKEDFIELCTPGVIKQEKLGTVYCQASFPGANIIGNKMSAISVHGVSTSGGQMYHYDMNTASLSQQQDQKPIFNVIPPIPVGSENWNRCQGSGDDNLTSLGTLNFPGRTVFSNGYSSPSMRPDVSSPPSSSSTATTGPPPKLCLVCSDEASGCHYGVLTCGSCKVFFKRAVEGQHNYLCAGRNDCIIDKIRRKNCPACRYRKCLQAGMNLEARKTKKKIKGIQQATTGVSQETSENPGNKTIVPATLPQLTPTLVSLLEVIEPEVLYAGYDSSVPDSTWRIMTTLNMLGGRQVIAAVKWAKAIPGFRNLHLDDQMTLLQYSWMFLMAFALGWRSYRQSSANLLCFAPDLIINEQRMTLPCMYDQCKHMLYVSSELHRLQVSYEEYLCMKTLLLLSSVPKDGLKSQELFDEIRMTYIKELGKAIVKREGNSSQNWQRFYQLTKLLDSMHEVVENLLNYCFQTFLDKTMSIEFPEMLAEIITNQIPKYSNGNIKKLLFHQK
Dual specificity protein kinase CLK4 (Homo sapiens), sequence (Q9HAZ1 whole entry, looked up): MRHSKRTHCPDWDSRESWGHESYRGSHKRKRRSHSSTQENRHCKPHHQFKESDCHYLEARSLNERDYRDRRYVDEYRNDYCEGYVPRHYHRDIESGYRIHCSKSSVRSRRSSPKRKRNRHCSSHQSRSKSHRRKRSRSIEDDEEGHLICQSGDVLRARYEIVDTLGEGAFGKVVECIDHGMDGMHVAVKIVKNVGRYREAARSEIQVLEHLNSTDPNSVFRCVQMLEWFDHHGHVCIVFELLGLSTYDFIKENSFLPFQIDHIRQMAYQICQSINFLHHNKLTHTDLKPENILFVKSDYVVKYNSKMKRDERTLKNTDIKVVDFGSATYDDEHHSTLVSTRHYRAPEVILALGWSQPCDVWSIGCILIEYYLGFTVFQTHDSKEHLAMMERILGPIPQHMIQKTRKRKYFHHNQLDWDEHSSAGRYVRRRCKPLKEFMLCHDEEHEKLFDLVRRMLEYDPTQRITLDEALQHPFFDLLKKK
Cytochrome P450 1A2 (Homo sapiens), sequence (P05177 whole entry, looked up): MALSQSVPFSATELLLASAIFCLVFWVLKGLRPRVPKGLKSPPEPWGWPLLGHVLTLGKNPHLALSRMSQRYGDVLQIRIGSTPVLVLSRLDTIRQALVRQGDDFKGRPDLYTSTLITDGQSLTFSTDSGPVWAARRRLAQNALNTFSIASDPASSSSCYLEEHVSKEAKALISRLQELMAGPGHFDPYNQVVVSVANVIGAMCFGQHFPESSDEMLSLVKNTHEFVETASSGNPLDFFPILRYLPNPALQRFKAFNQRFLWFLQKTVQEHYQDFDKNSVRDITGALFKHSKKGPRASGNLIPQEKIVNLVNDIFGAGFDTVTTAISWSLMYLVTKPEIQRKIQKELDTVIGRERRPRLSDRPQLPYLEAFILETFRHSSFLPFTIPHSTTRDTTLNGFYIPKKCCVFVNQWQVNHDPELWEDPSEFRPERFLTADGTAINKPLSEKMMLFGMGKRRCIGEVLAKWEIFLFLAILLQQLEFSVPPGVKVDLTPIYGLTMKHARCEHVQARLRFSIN
Cytochrome P450 3A4 (Homo sapiens), sequence (P08684 whole entry, looked up): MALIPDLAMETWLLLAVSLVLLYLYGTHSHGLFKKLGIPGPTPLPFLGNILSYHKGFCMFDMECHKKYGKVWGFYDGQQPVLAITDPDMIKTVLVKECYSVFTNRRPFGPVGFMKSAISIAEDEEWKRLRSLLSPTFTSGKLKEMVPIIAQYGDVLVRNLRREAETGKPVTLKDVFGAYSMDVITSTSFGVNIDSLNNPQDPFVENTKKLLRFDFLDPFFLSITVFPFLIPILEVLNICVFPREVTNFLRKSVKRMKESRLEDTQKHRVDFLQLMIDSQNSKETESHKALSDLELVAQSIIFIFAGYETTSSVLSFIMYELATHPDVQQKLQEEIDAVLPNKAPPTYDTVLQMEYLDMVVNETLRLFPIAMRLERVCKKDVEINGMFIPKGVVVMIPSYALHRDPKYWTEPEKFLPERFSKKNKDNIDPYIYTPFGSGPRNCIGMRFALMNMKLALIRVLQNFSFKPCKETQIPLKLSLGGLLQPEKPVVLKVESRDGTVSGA
Ubiquitin carboxyl-terminal hydrolase 1 (Homo sapiens), sequence (O94782 whole entry, looked up): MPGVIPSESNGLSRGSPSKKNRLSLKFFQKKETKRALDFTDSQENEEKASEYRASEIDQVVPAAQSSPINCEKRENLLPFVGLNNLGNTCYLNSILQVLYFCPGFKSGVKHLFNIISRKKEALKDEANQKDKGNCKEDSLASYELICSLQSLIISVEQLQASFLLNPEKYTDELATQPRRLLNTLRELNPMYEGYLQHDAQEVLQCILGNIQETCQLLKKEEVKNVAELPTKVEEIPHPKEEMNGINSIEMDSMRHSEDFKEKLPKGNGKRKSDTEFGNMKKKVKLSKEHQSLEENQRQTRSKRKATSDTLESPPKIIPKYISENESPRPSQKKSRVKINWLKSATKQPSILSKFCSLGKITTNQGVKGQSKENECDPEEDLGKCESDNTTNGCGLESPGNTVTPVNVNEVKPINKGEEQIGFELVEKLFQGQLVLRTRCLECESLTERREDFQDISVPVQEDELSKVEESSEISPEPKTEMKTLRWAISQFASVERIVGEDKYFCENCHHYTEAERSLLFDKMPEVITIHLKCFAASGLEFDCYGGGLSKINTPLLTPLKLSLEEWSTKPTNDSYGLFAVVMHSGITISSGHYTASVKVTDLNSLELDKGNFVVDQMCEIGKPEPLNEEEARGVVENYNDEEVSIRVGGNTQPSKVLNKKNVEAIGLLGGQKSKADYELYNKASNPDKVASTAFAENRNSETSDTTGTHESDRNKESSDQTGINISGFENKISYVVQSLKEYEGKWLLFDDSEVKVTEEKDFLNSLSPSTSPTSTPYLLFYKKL
Cytochrome P450 2C19 (Homo sapiens), sequence (P33261 whole entry, looked up): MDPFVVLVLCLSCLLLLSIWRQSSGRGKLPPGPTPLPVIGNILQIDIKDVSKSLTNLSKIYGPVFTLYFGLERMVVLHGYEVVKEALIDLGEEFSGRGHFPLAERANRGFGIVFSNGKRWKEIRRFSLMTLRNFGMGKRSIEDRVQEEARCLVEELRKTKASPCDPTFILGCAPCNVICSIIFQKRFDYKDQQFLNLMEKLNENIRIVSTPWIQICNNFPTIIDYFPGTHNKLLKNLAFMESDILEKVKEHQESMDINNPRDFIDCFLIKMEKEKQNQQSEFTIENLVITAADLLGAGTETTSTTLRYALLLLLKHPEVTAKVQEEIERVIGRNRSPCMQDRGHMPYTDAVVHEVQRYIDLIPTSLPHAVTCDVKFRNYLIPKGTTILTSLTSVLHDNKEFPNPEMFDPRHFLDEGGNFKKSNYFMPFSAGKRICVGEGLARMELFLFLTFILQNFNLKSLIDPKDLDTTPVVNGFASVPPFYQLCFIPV
3',5'-cyclic-AMP phosphodiesterase 4B (Homo sapiens), sequence (Q07343 whole entry, looked up): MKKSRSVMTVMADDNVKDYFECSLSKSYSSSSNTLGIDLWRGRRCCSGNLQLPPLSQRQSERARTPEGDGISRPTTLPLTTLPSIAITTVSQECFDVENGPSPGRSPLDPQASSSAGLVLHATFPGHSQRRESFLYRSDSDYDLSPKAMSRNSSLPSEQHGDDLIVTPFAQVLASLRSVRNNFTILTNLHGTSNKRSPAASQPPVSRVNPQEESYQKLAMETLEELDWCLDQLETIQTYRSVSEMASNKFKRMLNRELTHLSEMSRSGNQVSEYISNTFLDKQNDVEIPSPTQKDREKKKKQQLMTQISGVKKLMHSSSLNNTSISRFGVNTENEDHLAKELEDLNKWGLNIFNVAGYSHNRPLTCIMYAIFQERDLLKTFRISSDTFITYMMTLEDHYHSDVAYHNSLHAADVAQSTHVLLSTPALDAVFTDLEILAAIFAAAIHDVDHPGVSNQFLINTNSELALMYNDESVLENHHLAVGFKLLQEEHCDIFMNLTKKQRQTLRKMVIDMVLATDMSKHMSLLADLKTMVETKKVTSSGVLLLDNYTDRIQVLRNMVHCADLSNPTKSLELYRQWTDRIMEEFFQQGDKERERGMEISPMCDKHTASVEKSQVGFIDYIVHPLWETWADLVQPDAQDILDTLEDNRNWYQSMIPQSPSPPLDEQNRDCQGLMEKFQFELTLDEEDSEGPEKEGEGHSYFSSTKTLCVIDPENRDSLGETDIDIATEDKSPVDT

For COc1ccc(-c2nc3cnc(N(C)C)nc3n(C[C@H]3CCCO3)c2=O)cc1, the Potency [1] was greater than 11.4 µM, the activity change, negative = inhibition [2] was 1.23% and the Potency [3] was 3.16 µM (active). The activity change, negative = inhibition [4] was -3.89%, the activity, negative = inhibition [5] was 2.75% and the Potency [6] was greater than 9.22 µM. The Potency [7] was greater than 46 µM, the Potency [8] was “inactive” and the Potency [9] was “inactive”. For the same compound, the Potency [10] was “inactive”, the Potency [11] was “inactive” and the outcome [12] was “inactive”.

Work on CN1CCN(c2ncc3nc(-c4cccs4)c(=O)n(Cc4ccc(F)cc4)c3n2)CC1 yielded a Potency [1] greater than 11.4 µM, a Potency [6] greater than 9.22 µM and a Potency [7] greater than 46 µM. The Potency [13] was “inactive”, the Potency [9] was “inactive” and the Potency [10] was “inactive”. For the same compound, the outcome [12] was “inactive”.

With Cc1noc(C)c1-c1nc(NCc2cccs2)c2ccccc2n1 the Potency [1] was greater than 2.29 µM, the activity change, negative = inhibition [2] was 3.98% and the Potency [3] was 0.2 µM (active). For the same compound, the activity, negative = inhibition [5] was -8.06%, the Potency [6] was greater than 46 µM and the Potency [7] was greater than 46 µM. The Potency [14] was “inactive”, the Potency [15] was 6.31 µM (active) and the Potency [8] was “inactive”. The Potency [9] was “inactive”, the Potency [10] was “inactive” and the Potency [11] was 10 µM (active). The outcome [12] was “inactive”.

With CS(=O)(=O)Nc1cccc(-c2cncnc2NCc2cccnc2)c1 the Potency [1] was greater than 11.4 µM, the activity change, negative = inhibition [2] was 10.9% and the Potency [3] was 15.8 µM (active). It also gave an activity change, negative = inhibition [4] of -3.98%, an activity, negative = inhibition [5] of -1.28% and a Potency [7] greater than 46 µM. For the same compound, the Potency [14] was “inactive”, the Potency [13] was “inactive” and the Potency [8] was “inactive”. The Potency [16] was 3.16 µM (active), the Potency [9] was “inactive” and the Potency [10] was “inactive”. For the same compound, the outcome [12] was “inactive”.

Compound COc1cccc(-c2cncnc2Nc2ccccc2)c1 has a Potency [1] greater than 11.4 µM, an activity change, negative = inhibition [2] of -6.33% and an activity change, negative = inhibition [4] of 0.84%. For the same compound, the activity, negative = inhibition [5] was -2.57%, the Potency [6] was greater than 46 µM and the Potency [7] was greater than 46 µM. The Potency [14] was “inactive”, the Potency [9] was “inactive” and the Potency [10] was “inactive”. The Potency [11] was “inactive” and the outcome [12] was “inactive”.

In the case of COc1ccccc1-c1nc(N2CCOCC2)c2ccccc2n1, the Potency [1] is reported as greater than 11.4 µM, the activity change, negative = inhibition [2] is reported as -9.32% and the Potency [3] is reported as 0.501 µM (active). For the same compound, the activity change, negative = inhibition [4] was 10.4%, the activity, negative = inhibition [5] was 14.3% and the Potency [6] was greater than 46 µM. For the same compound, the Potency [7] was greater than 46 µM, the Potency [14] was “inactive” and the Potency [8] was “inactive”. For the same compound, the Potency [17] was 20 µM (active), the Potency [10] was “inactive” and the Potency [11] was “inactive”. The outcome [12] was “inactive”.

With Cc1nc2cnc(N(C)C)nc2n(CCc2ccccc2)c1=O the Potency [1] was greater than 11.4 µM, the activity change, negative = inhibition [2] was -5.39% and the Potency [3] was 1.26 µM (active). The activity change, negative = inhibition [4] was -14.5%, the Potency [6] was greater than 9.22 µM and the Potency [7] was greater than 46 µM. For the same compound, the Potency [14] was “inactive”, the Potency [8] was “inactive” and the Potency [16] was 0.631 µM (active). The activation [18] was -12%, the Potency [17] was 35.5 µM (active) and the Potency [10] was “inactive”. For the same compound, the Potency [11] was “inactive” and the outcome [12] was “inactive”.
